Measured values published in PubChem BioAssay (Tox21).
Inconclusive results are not listed. Entries that show only a call come without a potency. More than one record can exist for a structure, and the calls need not agree. Active and inactive are the calls of the source. Calls come from the whole dose curve; as a rule, active = well fitted cell-killing curve with a large enough effect in the repeat runs; inconclusive = weak or mixed curves, or effect the other way; inactive = flat fitted curve, though single readings scatter.

Assay: qHTS assay to identify small molecule HDAC inhibitors - cell viability counter screen (AID 1259365)
Conditions: HCT-116 viability, CellTiter-Glo ATP luminescence, 2 h; series mostly up to 92.4 µM
Outline: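 Viability readout: CellTiter-Glo luminescence. Wild-type HCT-116 cells, 2hr compound treatment following overnight attachment at 37 C.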
Note: nearly all actives have a fitted effect of over 50% in size.

Compound	outcome
[N-]=[N+]=CC(=O)OC[C@H](N)C(=O)O	inactive
CCOP(=S)(OCC)Oc1ccc([N+](=O)[O-])cc1	inactive
Cl[C@H]1OCCO[C@@H]1Cl	inactive
Nc1ccc(N)cc1	inactive
CCCCCCCCCCCCCCCCCC(=O)O	inactive
O=C(O)CCCc1ccc(N(CCCl)CCCl)cc1	inactive
OC[C@@H](O)[C@H]1O[C@@H]2O[C@H](C(Cl)(Cl)Cl)O[C@@H]2[C@H]1O	inactive
CC(C)c1cccc(C(C)C)c1O	inactive
CC(C)CCCCCCOC(=O)c1ccccc1C(=O)OCCCCCCC(C)C	inactive
O=P1(NCCCl)OCCCN1CCCl (configuration not stated)	inactive
CNC(=O)O/N=C(\SC)C(=O)N(C)C	inactive
O=C(O)Cc1ccccc1	inactive
N#Cc1cccc(C#N)c1	inactive
Oc1c(Br)cc(Br)cc1Br	inactive
c1ccc2c(c1)CCCC2	inactive
O=[N+]([O-])c1ccc(Cl)cc1	inactive

Compound	outcome
C/C=C/c1ccc2c(c1)OCO2	inactive
CN(C)C(=O)C(c1ccccc1)c1ccccc1	inactive
CC12CC1(C)C(=O)N(c1cc(Cl)cc(Cl)c1)C2=O (configuration not stated)	inactive
Cc1ccccc1N	inactive
Clc1cnc(Oc2ccc(Oc3ncc(Cl)cc3Cl)cc2)c(Cl)c1	inactive
CC(=O)/C=C/c1ccccc1	inactive
CC(=O)C1CCOC1=O (configuration not stated)	inactive
Cc1ccc(N=C=O)cc1N=C=O	inactive
C=CC(=O)OCCCCCC(C)C	inactive
COC(=O)Nc1cccc(OC(=O)Nc2cccc(C)c2)c1	inactive
O=S(=O)(O)OOS(=O)(=O)O	inactive
Cc1ccc(N)cc1	inactive
CC[N+](=O)[O-]	inactive
CN1C(=O)CCS(=O)(=O)C1c1ccc(Cl)cc1 (configuration not stated)	inactive
C=CC(=O)OCC(CC)CCCC (configuration not stated)	inactive

Assay: qHTS assay to identify small molecule agonists of the sonic hedgehog signaling (Shh) pathway - cell viability counter screen (AID 1259366); note: potency is the fitted concentration of half-maximal effect
Conditions: NIH/3T3 Gli1-Luc viability, CellTiter-Fluor, 24 h; series mostly up to 92.4 µM
Outline: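 Viability measured fluorometrically (CellTiter-Fluor, 1hr, 37C) in 3T3 Gli1-Luc reporter cells after 23hr compound exposure within a 24hr incubation at 37C/5% CO2.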

Compound	Potency
[N-]=[N+]=CC(=O)OC[C@H](N)C(=O)O	inactive
CCOP(=S)(OCC)Oc1ccc([N+](=O)[O-])cc1	inactive
Cl[C@H]1OCCO[C@@H]1Cl	inactive
Nc1ccc(N)cc1	61.4 µM (active) and inactive
CCCCCCCCCCCCCCCCCC(=O)O	inactive
O=C(O)CCCc1ccc(N(CCCl)CCCl)cc1	inactive
OC[C@@H](O)[C@H]1O[C@@H]2O[C@H](C(Cl)(Cl)Cl)O[C@@H]2[C@H]1O	inactive
CC(C)c1cccc(C(C)C)c1O	inactive
CC(C)CCCCCCOC(=O)c1ccccc1C(=O)OCCCCCCC(C)C	inactive
O=P1(NCCCl)OCCCN1CCCl (configuration not stated)	inactive
CNC(=O)O/N=C(\SC)C(=O)N(C)C	inactive
O=C(O)Cc1ccccc1	inactive
N#Cc1cccc(C#N)c1	inactive
Oc1c(Br)cc(Br)cc1Br	inactive
c1ccc2c(c1)CCCC2	inactive
O=[N+]([O-])c1ccc(Cl)cc1	inactive

Compound	Potency
C/C=C/c1ccc2c(c1)OCO2	inactive
CN(C)C(=O)C(c1ccccc1)c1ccccc1	inactive
CC12CC1(C)C(=O)N(c1cc(Cl)cc(Cl)c1)C2=O (configuration not stated)	inactive
Cc1ccccc1N	inactive
Clc1cnc(Oc2ccc(Oc3ncc(Cl)cc3Cl)cc2)c(Cl)c1	inactive
CC(=O)/C=C/c1ccccc1	inactive
CC(=O)C1CCOC1=O (configuration not stated)	inactive
Cc1ccc(N=C=O)cc1N=C=O	inactive
C=CC(=O)OCCCCCC(C)C	inactive
COC(=O)Nc1cccc(OC(=O)Nc2cccc(C)c2)c1	inactive
O=S(=O)(O)OOS(=O)(=O)O	inactive
Cc1ccc(N)cc1	inactive
CC[N+](=O)[O-]	inactive
CN1C(=O)CCS(=O)(=O)C1c1ccc(Cl)cc1 (configuration not stated)	inactive
C=CC(=O)OCC(CC)CCCC (configuration not stated)	inactive
